JMJD2A Tudor – blocks the human JMJD2A Tudor domain | 390,000 compounds, 4.4% hits | AlphaScreen JMJD2A-Tudor / H3K4me3 peptide binding | Potency, µM (doses to about 114 µM), without a hit: at the highest dose activity change, negative = inhibition, most hits filed as inhibitors | O75164 | AID 504339; further: on the % scale 0 is the no-effect control and ±100 the full control effect; nearly all actives have a fitted effect of over 50% in size
PLK1 PBD block – PLK1 (human) polo-box domain binding inhibition; P53350; Plk1 PBD binding of FITC phosphopeptide, fluorescence polarization; Potency, µM, for inactives: max response, negative = inhibition, actives largely listed as inhibitors; 360,000 compounds, 2.8% hits; AID 720504; further: series mostly up to about 57 µM; on the % scale 0 is the no-effect control and ±100 the full control effect; nearly all actives have a fitted effect of over 65% in size
G9a block – blocks human histone lysine methyltransferase G9a. G9a H3K9 monomethylation, AlphaScreen, 2 h. Potency, µM (series often up to 102 µM), without a hit: top-dose activity, negative = inhibition, most hits filed as inhibitors. 350,000 compounds, 8.8% hits; further: on the % scale 0 is the no-effect control and ±100 the full control effect; nearly all actives have a fitted effect of over 75% in size
Target sequence (Q96KQ7 913-1193 limits assumed): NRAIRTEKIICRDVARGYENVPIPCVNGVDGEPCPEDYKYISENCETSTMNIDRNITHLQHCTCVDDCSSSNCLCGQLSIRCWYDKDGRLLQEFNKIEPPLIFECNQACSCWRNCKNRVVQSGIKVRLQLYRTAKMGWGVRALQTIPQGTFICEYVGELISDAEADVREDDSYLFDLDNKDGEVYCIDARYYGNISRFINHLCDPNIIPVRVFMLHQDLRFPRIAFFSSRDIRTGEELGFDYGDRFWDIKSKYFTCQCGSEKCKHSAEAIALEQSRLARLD
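Methyltransferase reactions run at room temperature for 2 h (20 nM enzyme, 500 nM biotin-H3K9 peptide, 20 uM SAM) after a 15 min compound preincubation; product detected by AlphaScreen beads and anti-H3K9me1 antibody.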
VDR inh – vitamin D3 receptor (human) inhibition. Potency, µM, for inactives: max response, negative = inhibition, hits mostly inhibitors. 400,000 compounds, 0.93% hits. VDR-SRC2-3 peptide fluorescence polarization, 2 h; further: on the % scale 0 is the no-effect control and ±100 the full control effect
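Reagent solutions, kept cold and dark, are dispensed first; compounds are then pinned in at 23 nl, plates briefly spun, and incubated 2 h at ambient temperature. Inhibition of VDR–SRC2-3 peptide binding is read by fluorescence polarization.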
BAZ2B inh – inhibitors of human BAZ2B bromodomain; Q9UIF8; 360,000 compounds, 4.4% hits; AID 504333; AlphaScreen BAZ2B-H3K14Ac peptide displacement; Potency, µM (series often up to 114 µM), for the others: top-dose activity change, negative = inhibition, usual class: inhibitors; further: on the % scale 0 is the no-effect control and ±100 the full control effect; nearly all actives have a fitted effect of over 60% in size
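In this displacement format the biotinylated H3(5-23) peptide acetylated at Lys14 serves as ligand at 50 nM, with BAZ2B at 50 nM in PBS pH 7.4 containing 0.01% Tween-20. Donor and acceptor beads are 10 ug/mL final.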
HP1b chromo inh – HP1-beta chromodomain-methylated histone interaction inhibition | P83916 | AlphaScreen HP1-beta / biotin-H3K9me3 peptide binding | Potency, µM (highest dose often 114 µM), for inactives: top-dose activity change, negative = inhibition, usual class: inhibitors | 390,000 compounds, 0.56% hits | AID 540317; further: nearly all actives have a fitted effect of over 70% in size
Target sequence (P83916 whole entry, looked up): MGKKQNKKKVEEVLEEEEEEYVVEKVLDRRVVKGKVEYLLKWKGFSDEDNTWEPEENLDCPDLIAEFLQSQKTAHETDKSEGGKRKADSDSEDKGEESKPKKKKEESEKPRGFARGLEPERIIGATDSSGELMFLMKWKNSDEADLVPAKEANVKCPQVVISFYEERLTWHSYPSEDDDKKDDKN
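Compound inhibition of the preformed complex between 50 nM HP1-beta and 50 nM biotinylated H3K9me3 peptide was read by AlphaScreen. Buffer was PBS pH 7.4 with 0.01% Tween-20. Incubations ran 30 min at room temperature, with 10 ug/mL donor/acceptor beads.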
Starred values were filed as active, the others as inactive; [ ] = dose if it differs, or a comment. Shown are actives, neighbours in structure and some others; about 11% of the full set was active somewhere. The call rests on the fitted dose curve; in most records, active means well fitted curve in the direction sought with a large enough effect; inconclusive means small, poorly fitted or top-dose-only effect, or another doubt; inactive means no such curve, though single readings can be large; an effect the other way counts as inactive or inconclusive. Potency means the concentration at half of the fitted maximal effect.

For N#Cc1ccc(C(=O)Nc2ccc3c(c2)N(C2CCCC2)C(=O)c2ccccc2S3)cc1 the results were JMJD2A Tudor -29%, G9a block -23%[59 µM], VDR inh 23%, BAZ2B inh 2% and HP1b chromo inh 19%.
Screening CC1CC=C2C(C#N)=C(N)C(C#N)(C#N)C(c3cccs3)C2C1 (stereo unspecified) returned JMJD2A Tudor -17%, PLK1 PBD block 27µM*, G9a block 40µM*, VDR inh inconclusive, BAZ2B inh 3% and HP1b chromo inh 46%.
Screening COc1ccc(N2CCN(C(=O)CCC(=O)N3CC(C)Oc4ccc(C)cc43)CC2)cc1 (stereo unspecified) returned JMJD2A Tudor inconclusive, PLK1 PBD block -8%, G9a block 45µM*, VDR inh -4%, BAZ2B inh 40µM* and HP1b chromo inh -19%.
CCC(C)[C@H](NC(=O)[C@H](Cc1ccccc1)n1c(=O)[nH]c2ccccc2c1=O)C(=O)NCC1CCC(C(=O)O)CC1 (stereo partly specified) was read as JMJD2A Tudor -14%, PLK1 PBD block -6%, G9a block 13%, VDR inh -6%, BAZ2B inh -33% and HP1b chromo inh 10%.
O=C(Nc1nnc(S(=O)(=O)N2CCOCC2)s1)c1ccccc1Br was read as JMJD2A Tudor -6%, PLK1 PBD block -16%, G9a block 79µM*, VDR inh 0%, BAZ2B inh -4% and HP1b chromo inh 25%.
`CCN1CCc2c(sc(NC(=S)NC(=O)c3ccc(Cl)cc3)c2C(N)=O)C1` gave JMJD2A Tudor inconclusive, PLK1 PBD block inconclusive, G9a block 32µM*, VDR inh -9%, BAZ2B inh -27% and HP1b chromo inh -27%.
`C=C(CN(C)C)C(=O)c1ccc(C)cc1C` gave JMJD2A Tudor 79µM*, PLK1 PBD block 2.7µM*, VDR inh 18µM* and HP1b chromo inh 32µM*.
`Cn1c(=O)c(=O)n(C)c2cc(S(=O)(=O)N3CCN(c4ccccc4)CC3)ccc21` gave JMJD2A Tudor -10%, G9a block -18%[59 µM], VDR inh -24% and HP1b chromo inh 28%.
`Cc1cccc(NC(=S)N/N=C2\CC(C)(C)Oc3ccc(O)cc32)c1` gave JMJD2A Tudor inconclusive, PLK1 PBD block 12%, G9a block 19%[59 µM], VDR inh 11%, BAZ2B inh -12% and HP1b chromo inh -2%.
For N#C/C(=C/c1ccc(Sc2nc3ccccc3[nH]2)o1)c1cccc(F)c1 the results were JMJD2A Tudor -24%, PLK1 PBD block -6%, G9a block inconclusive, VDR inh 11%, BAZ2B inh -4% and HP1b chromo inh 38%.
COc1cccc(/C=N/n2c(-c3cc(C)[nH]n3)n[nH]c2=S)c1 was read as JMJD2A Tudor 3.2µM*, PLK1 PBD block -15%, G9a block 2.5µM*, VDR inh -1%, BAZ2B inh -34% and HP1b chromo inh inconclusive.
COc1ccc(CCNC(=O)c2cc(-c3ccco3)nc3ccccc23)cc1 was read as JMJD2A Tudor 45µM*, PLK1 PBD block inconclusive, VDR inh -24% and HP1b chromo inh inconclusive.
For O=C(Nc1ccc(Cl)c(Cl)c1)Nc1nnc(CC2=CCCCC2)s1 the results were JMJD2A Tudor -10%, PLK1 PBD block -7%, G9a block 16%[59 µM], VDR inh 6%, BAZ2B inh 2% and HP1b chromo inh 37%.
`O=[N+]([O-])c1ccccc1N=NNc1ccccc1` gave JMJD2A Tudor 20µM*, PLK1 PBD block -8%, VDR inh -11% and HP1b chromo inh inconclusive.
Screening CC1(C(=O)NS(=O)(=O)c2ccccc2Cl)CCN1C(=O)C1(c2ccc(Cl)cc2)CCC1 (stereo unspecified) returned PLK1 PBD block 0%.
CCn1ccnc1CN(C)C(=O)c1cc(COc2ccc(OC)c3ccccc23)on1 was read as JMJD2A Tudor 50µM*, PLK1 PBD block 4%, G9a block 93%, VDR inh -8%, BAZ2B inh 1% and HP1b chromo inh inconclusive.
Screening O=C(CN1C(=O)CSC1=O)Nc1ccc(N2CCOCC2)cc1 returned JMJD2A Tudor 0%, PLK1 PBD block -8%, G9a block 16µM*, VDR inh 13%, BAZ2B inh 7% and HP1b chromo inh 20%.
Screening CC(C)(C)OC(=O)N1CCC(c2c(C(=O)NCC3CCN(C4CCCC4)C3)cnn2-c2ccccc2Cl)CC1 (stereo unspecified) returned JMJD2A Tudor -20%, PLK1 PBD block -1%, G9a block 71µM*, VDR inh -20%, BAZ2B inh -17% and HP1b chromo inh 33%.
Screening Cc1sc2ncn(CC(=O)Nc3ccc(C(F)(F)F)cc3)c(=O)c2c1S(=O)(=O)N1CCN(C)CC1 returned JMJD2A Tudor -17%, G9a block -4%[59 µM], VDR inh 7%, BAZ2B inh -8% and HP1b chromo inh -6%.
Screening CCSC1=C(C#N)C(c2ccc(F)cc2)CC(=O)N1 (stereo unspecified) returned JMJD2A Tudor -3%, PLK1 PBD block -4%, G9a block -13%, VDR inh -15%, BAZ2B inh 6% and HP1b chromo inh 32%.
S=C1NC(c2ccccc2)N2C(=S)NC(c3ccccc3)N12 (stereo unspecified) was read as JMJD2A Tudor 13µM*, PLK1 PBD block inconclusive, G9a block inconclusive, VDR inh inconclusive, BAZ2B inh 79µM* and HP1b chromo inh 32µM*.
O=C(CCN1C(=O)S/C(=C\c2ccccc2)C1=O)NCCCn1ccnc1 was read as JMJD2A Tudor -22%, PLK1 PBD block 4%, G9a block -23%[59 µM], VDR inh 0%, BAZ2B inh -26% and HP1b chromo inh 36%.
For O=C1/C(=C/c2cccc(Br)c2)SC(=S)N1/N=C/c1cc([N+](=O)[O-])ccc1O the results were JMJD2A Tudor inconclusive, PLK1 PBD block 19µM*, G9a block 40µM*, VDR inh inconclusive, BAZ2B inh 35µM* and HP1b chromo inh -4%.
For COc1ccc(-c2csc3ncnc(N4CCN(Cc5ccccc5)CC4)c23)cc1 the results were JMJD2A Tudor -26%, PLK1 PBD block 0%, G9a block -17%, VDR inh -10%, BAZ2B inh inconclusive and HP1b chromo inh 13%.
Cc1cccc2nc(-c3ccc(N(C)C)cc3)c(Nc3ccc4c(c3)OCO4)n12 was read as JMJD2A Tudor -29%, G9a block 2.2µM*, VDR inh -13% and HP1b chromo inh 18%.
`O=C1N/C(=N\N=C\c2cccs2)SC1Cc1ccc(Cl)cc1Cl` (stereo unspecified) gave JMJD2A Tudor -16%, PLK1 PBD block -7%, G9a block 53%[59 µM], VDR inh -1%, BAZ2B inh -5% and HP1b chromo inh 3%.
